Pf growth 48h = Primary qHTS for delayed death inhibitors of the malarial parasite plastid, 48 hour incubation; P. falciparum luciferase growth in erythrocytes, 48 h; Potency, µM (highest dose often 28.7 µM), hits mostly inhibitors; actives 5.9% (n = 310,000)
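A one-generation exposure of luciferase-tagged malaria parasites in RPMI 1640/Albumax erythrocyte culture, 37 C and 5% CO2. Inhibition is inferred from decreased luminescence after adding detection reagent.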
Shiga inhibitor = A qHTS for Small Molecule Inhibitors of Shiga Toxin | Vero cells, Shiga toxin protein synthesis inhibition reporter | inhibition, % at 38.7 µM | actives 9.2% (n = 290,000); in the data active = inhibition mostly above about 28%, no sharp cut-off; inactive = mostly below about 43%
CHX counter = Cycloheximide Counterscreen for Small Molecule Inhibitors of Shiga Toxin; cell reporter, cycloheximide protein synthesis inhibition counterscreen; max response, %; actives 12% (n = 300,000); AID 2314, 2010; in the data active = max response mostly above about 13%, no sharp cut-off; inactive = mostly below about 14%; also: read at 38.3 µM for the half of the compounds with a filed dose
Pf growth 96h = Primary qHTS for delayed death inhibitors of the malarial parasite plastid, 96 hour incubation; P. falciparum luciferase reporter growth, 96 h; Potency, µM (doses to about 28.7 µM), hits mostly inhibitors; actives 6.9% (n = 320,000)
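Erythrocytes infected with luciferase-expressing P. falciparum were dispensed at 2% hematocrit and 0.05% parasitemia (final), then incubated with compounds 96 hours at 37 C in 5% CO2. Luminescence after detection reagent addition reported growth.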
NS1 function inh = qHTS Assay for Inhibitors of Influenza NS1 Protein Function | Potency, µM (titrated, usually from 46.1 µM) | actives 0.4% (n = 270,000); calls by dose curve; also: actives are rising curves; nearly all actives have a fitted effect of over 50% in size
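Growth recovery, yeast-based: influenza A NS1 expressed in S. cerevisiae causes slow growth, and suppressors are detected by OD600. The parent strain without NS1 is used as positive control.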
SARS PLP yeast = qHTS of Yeast-based Assay for SARS-CoV PLP; S. cerevisiae expressing SARS-CoV PLpro, growth rescue; Potency, µM (doses to about 32.9 µM), usual class: activators; actives 0.19% (n = 330,000); calls by dose curve; also: nearly all actives have a fitted effect of over 55% in size
Each line names hits and unclear results; the compound was inactive in the other large screens; ! = a repeat was not active. Sampled rows, rich in hits. Any-hit rate of the full collection: about 21%. Unless noted, calls follow the shape of the dose curve; as a rule, active = well fitted inhibition curve with a large enough effect; inconclusive = small, poorly fitted or top-dose-only effect, or another doubt; inactive = no such curve, though single readings can be large or run the other way.

Cc1ccccc1N=C(NOCc1ccc(Cl)cc1Cl)c1nonc1N	Pf growth 96h 12µM (no result: Pf growth 48h)
CCOc1ccc(C(=O)OCC(=O)N2CC(C)OC(C)C2)cc1OCC (stereo unspecified)	none
CCc1ccc(-c2nc(CN3CCC(C(=O)NCc4ccc(F)cc4)CC3)c(C)o2)cc1	Pf growth 48h 13µM, Pf growth 96h inconclusive
Cc1ccc(/C=N/NC(=O)c2ccncc2)o1	none
COC(Cc1n[nH]c(=S)n1-c1ccc(Cl)cc1)OC	none
COc1cc(C)c(NC(=O)COc2ccc3c(c2)OCO3)cc1C	Shiga inhibitor 49, CHX counter 20
NC(=O)c1ccsc1NC(=O)Cc1ccc([N+](=O)[O-])cc1	CHX counter 31 (no result: NS1 function inh)
Cc1cc(-c2csc(NC(=O)c3ccc(S(=O)(=O)N(C)C)cc3)n2)c(C)n1-c1ccccc1	Pf growth 48h inconclusive, Pf growth 96h 10.4µM
COC(=O)c1[nH]c2ccccc2c1NC(=O)C(C)N1CC(C)OC(C)C1 (stereo unspecified)	Pf growth 96h inconclusive
N#C/C(=C\C=C\c1ccccc1[N+](=O)[O-])c1nc(-c2ccc3c(c2)OCO3)cs1	none
CSCCNC(=O)c1ccc(OC2CCN(CCc3ccccc3)CC2)cc1	Pf growth 48h inconclusive, CHX counter 15, Pf growth 96h inconclusive
O=c1c2ccccc2cnn1Cc1ccc(Br)cc1F	none
Cc1cccc(C(=O)NC(=S)Nc2ccc3[nH]c(=O)[nH]c3c2)c1	CHX counter 16.5
CCC1=NN(C(=O)c2ccc(Cl)cc2)C(O)(c2ccc(C)cc2)C1 (stereo unspecified)	Shiga inhibitor 45.1, CHX counter 18.3
CCn1c(=O)n(CC)c2cc(N3CCCC3)c(NC(=O)c3ccccc3)cc21	Pf growth 96h inconclusive
Cc1ccc(-c2nn(-c3ccccc3)cc2C(=O)Nc2ccc(C)c(S(=O)(=O)N3CCOCC3)c2)cc1	Pf growth 48h 10µM, Pf growth 96h inconclusive
CC(=O)c1cccc(NC(=O)C(OC(=O)/C=C/c2ccc3c(c2)OCO3)c2ccccc2)c1 (stereo unspecified)	none (no result: Pf growth 96h)
COc1ccccc1NC(=O)CN1C(=O)C2(OCCCO2)c2ccccc21	none
CC(=Nc1ccccc1O)c1sc2ccccc2c1O	Pf growth 48h inconclusive, Shiga inhibitor 67, CHX counter 33, Pf growth 96h 15µM
CC(=O)Nc1ccc(S(=O)(=O)NCCCc2ccccc2)cc1	none (no result: Shiga inhibitor)
O=C(COc1ccc(S(=O)(=O)N2CCOCC2)cc1Cl)NCC1CCCO1 (stereo unspecified)	Pf growth 96h inconclusive
Cc1cccc(-n2ccnc2SCC(=O)Nc2cccc(S(=O)(=O)NC3=NCCC3)c2)c1C	Pf growth 48h 10µM (no result: Shiga inhibitor, CHX counter, NS1 function inh)
O=c1cc(O)sc2ccccc12	none
O=C(Nc1nc2c(s1)CCCC2)C1COc2ccccc2O1 (stereo unspecified)	Shiga inhibitor 45, CHX counter 38, Pf growth 96h inconclusive
NC(N)=N/N=C(/c1ccccc1)c1ccc(O)cc1O	none (no result: Pf growth 48h, Shiga inhibitor, CHX counter, Pf growth 96h, SARS PLP yeast)
Cc1ccc(NC(=O)COc2ccccc2C(=O)NCc2ccccc2)cc1	Pf growth 48h inconclusive, Pf growth 96h inconclusive (no result: Shiga inhibitor, CHX counter, NS1 function inh)
COc1ccccc1-c1nnc(SCC(=O)c2c(N)n(C3CC3)c(=O)[nH]c2=O)n1C	Pf growth 48h inconclusive, Pf growth 96h 11.7µM (no result: Shiga inhibitor, CHX counter, NS1 function inh)
CCC1Sc2ccc(S(=O)(=O)CCC(=O)N3CCc4ccccc43)cc2NC1=O (stereo unspecified)	none
CCN1CCN(Cc2ccc(NC(=O)c3ccc(C)c(NC(=O)c4csc(-c5ccncc5)n4)c3)cc2C(F)(F)F)CC1	Pf growth 48h 1.7µM, Pf growth 96h 0.93µM
CCc1nn(C(C)C(=O)NC2CCCCCC2)c(=O)c2cc3occc3n12 (stereo unspecified)	none
c1ccc(C2CN3CCSC3=N2)cc1 (stereo unspecified)	Pf growth 48h 2.7µM!, Pf growth 96h 1.9µM!, NS1 function inh inconclusive
COc1cccc(C2c3[nH]c4ccccc4c3CCN2Cc2cnc(C)s2)c1OC (stereo unspecified)	Pf growth 48h 2.3µM, Pf growth 96h inconclusive
Cc1c(C)n(CCN(C)C)c2ncnc(NCc3ccccc3)c12	none
CCc1ccccc1NC(=S)N=Nc1c(O)n(C)c2ccc(S(=O)(=O)N3CCOCC3)cc12	Pf growth 48h 3.3µM, Pf growth 96h 1.9µM, NS1 function inh inconclusive
CCCSc1nnc(NC(=O)CCc2ccccc2)s1	none
Cc1cc(NC(=O)NC2CCCN2S(=O)(=O)c2ccc(Cl)cc2)no1 (stereo unspecified)	none
CCc1cc2c(SCC(=O)N3CCCC3=O)ncnc2s1	Pf growth 96h inconclusive (no result: Shiga inhibitor, CHX counter, NS1 function inh)
CCCCCOc1ccc(C(=O)NCC2(c3ccccc3)CCOCC2)cc1	Pf growth 48h 13µM, Pf growth 96h inconclusive
CC(=O)Nc1ccc(NC(=O)CSc2ccc(-c3ccc4c(c3)OCO4)nn2)cc1	none
CCOC(=O)N1CCN(C(=O)c2ccc3nc4ccc(Cl)cc4c(=O)n3c2)CC1	Pf growth 96h inconclusive
CCOc1ccc(S(=O)(=O)Nc2cc(S(=O)(=O)N(CC)CC)ccc2N2CCCC2)cc1	Pf growth 48h 7.38µM, Pf growth 96h 1.31µM
COc1ccccc1C(=O)Nc1ccnn1C1CCN(Cc2cnn(C)c2C)CC1	Pf growth 96h 6.6µM
CCOC(=O)Nc1cccc(C(=O)O)c1	Shiga inhibitor 31.2, CHX counter 14.0 (no result: Pf growth 96h)
Cc1ccc(S(=O)(=O)Nc2cnn(-c3ccccc3)c(=O)c2Cl)cc1	Pf growth 48h inconclusive
CC(C)CCNC(=O)CN(C(=O)CCC(=O)Nc1nccs1)c1ccc2c(c1)OCCO2	Shiga inhibitor 68.4, CHX counter 35.4
CCCSc1nnc(NC(=O)c2sc3nc(-c4cccs4)ccc3c2N)s1	Pf growth 48h inconclusive, CHX counter 28
O=C(N/N=C/c1ccccc1Br)c1ccc(CSc2cccc3cccnc23)cc1	CHX counter 12.4, Pf growth 96h inconclusive (no result: Pf growth 48h)
C/C(=N/NS(=O)(=O)c1ccc(F)cc1)c1ccc(NC(=O)c2ccc(C)o2)cc1	CHX counter 34.7 (no result: Pf growth 48h)
Clc1ccc(N2CCN(c3cnc4ccccc4n3)CC2)cc1	Shiga inhibitor 49, CHX counter 19 (no result: Pf growth 96h)
Cc1ccc(C(=O)c2cncc(Br)c2)cc1	CHX counter 21.9
CSc1nc(N)nc(SCC(=O)c2ccc(C)cc2)c1C#N	Shiga inhibitor active, CHX counter 28, Pf growth 96h inconclusive
CCOC(=O)c1csc(N)n1	Shiga inhibitor 80, CHX counter 34
CNC(=S)N(C)/N=C1/C(=O)N(Cc2c(Cl)cccc2Cl)c2ccccc21	Pf growth 48h inconclusive, Pf growth 96h inconclusive (no result: Shiga inhibitor, CHX counter, NS1 function inh)
Cc1ccc(C)c(SCC(=O)NC(=O)NC2CCCC2)c1	Pf growth 48h inconclusive, Pf growth 96h inconclusive (no result: Shiga inhibitor, CHX counter, NS1 function inh)

Bioassay records: PubChem BioAssay, National Center for Advancing Translational Sciences (NCATS)
